Laboratory results published in PubChem BioAssay AID1619 (SRMLSC, 2009).
The campaign covered roughly 220,000 compounds. About 830 (0.38%) were called active.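 The calls were made as follows: active = compound inhibiting the enzyme by more than half at any dose during confirmatory dose-response retesting; inconclusive = strong single-dose inhibitors picked by rank but not retested; inactive = the rest.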 A selection follows. Measured potencies and affinities stand elsewhere.

biological target: Leucine aminopeptidase (Plasmodium falciparum (isolate 3D7)) (UniProt Q8IL11); test: P. falciparum M17LAP inhibitors, primary screen, biochemical, fluorogenic H-Leu-NHMec substrate, 1536-well (AID 1619); details: recombinant M17LAP, H-Leu-NHMec fluorogenic kinetic assay; at 30 µM; stronger effect = higher value;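 also: plate controls were full reaction with DMSO carrier for no effect and no enzyme background for full effect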
Sequence (Q8IL11 whole entry, looked up): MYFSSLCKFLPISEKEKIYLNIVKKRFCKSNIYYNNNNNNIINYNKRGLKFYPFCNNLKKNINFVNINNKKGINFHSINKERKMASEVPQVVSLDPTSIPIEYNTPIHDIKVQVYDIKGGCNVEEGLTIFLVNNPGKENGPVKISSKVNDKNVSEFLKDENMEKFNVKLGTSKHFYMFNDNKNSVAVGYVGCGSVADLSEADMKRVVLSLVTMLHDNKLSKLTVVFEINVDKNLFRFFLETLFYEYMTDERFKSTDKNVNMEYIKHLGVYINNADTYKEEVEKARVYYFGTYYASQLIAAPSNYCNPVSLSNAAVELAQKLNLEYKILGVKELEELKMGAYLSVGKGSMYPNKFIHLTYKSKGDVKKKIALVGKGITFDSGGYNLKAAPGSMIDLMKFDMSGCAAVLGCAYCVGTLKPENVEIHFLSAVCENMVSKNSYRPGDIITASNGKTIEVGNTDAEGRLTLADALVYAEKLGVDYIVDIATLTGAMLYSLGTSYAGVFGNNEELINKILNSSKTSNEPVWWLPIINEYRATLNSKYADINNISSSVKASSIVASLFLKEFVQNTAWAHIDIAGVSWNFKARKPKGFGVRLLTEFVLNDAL

inhibition, inactive:
O=C1c2ccccc2C(=O)N1CSc1nnc(Nc2ccccc2F)s1 4.65%
CN(C)c1oc(-c2ccccc2Cl)nc1S(=O)(=O)c1ccccc1 0.69%
Cc1cccc(C)c1NC(=S)N/N=C/c1ccccc1C(=O)O 7.19%
COc1cc(/C=C/C(=O)OCC(=O)Nc2ccccc2Cl)cc(OC)c1OC 7.2%
Cc1ccccc1C(=O)NC(CC(C)C)C(=O)OCC(=O)c1c(N)n(C)c(=O)n(C)c1=O (stereo not drawn) -1.49%
CC(C)(C)NC(=O)C(c1ccc(O)cc1)N(C(=O)CCC(=O)Nc1nccs1)c1ccc(F)cc1 (stereo not drawn) 13.2%
O=C(CCCOc1ccccc1)Nc1ccccc1C(F)(F)F -17.7%
O=C1CC(c2ccccc2)=NN1c1nc(-c2ccccc2)cs1 -0.33%
CC1SCC(=O)N(CC(=O)Nc2ccc3c(c2)OCCO3)C1=O (stereo not drawn) 2.2%
O=C(CN1C(=O)CSCC1=O)NCc1ccc(F)cc1 18.6%
CC1SC(C)C(=O)N(CC(=O)Nc2ccc3c(c2)OCO3)C1=O (stereo not drawn) 35.2%
CCC1SC(CC)C(=O)N(CC(=O)NCc2ccc(F)cc2)C1=O (stereo not drawn) 7.04%
CCOC(=O)c1ccc(NC(=O)CN2C(=O)CSC(C)C2=O)cc1 (stereo not drawn) 37%
COc1ccc(NC(=O)CN2C(=O)C(C)SC(C)C2=O)c(OC)c1 (stereo not drawn) 26.5%
CCOc1ccc(NC(=O)CN2C(=O)CSC2=O)cc1 54.4%
CCOc1ccc(NC(=O)CN2C(=O)C(C)SC(C)C2=O)cc1 (stereo not drawn) 5.98%
CCOC(=O)C1(CCSC)NC(c2ccco2)C2C(=O)N(C)C(=O)C21 (stereo not drawn) -0.76%
CC(=O)c1sc(N2CCOCC2)nc1-c1ccccc1 9.61%
OCCC1CN(Cc2nc(-c3ccccc3)cs2)CCN1C1CCCC1 (stereo not drawn) 7.26%
Cc1c(-c2ccccc2)oc2c(C(=O)OCC(=O)Nc3cccc(F)c3)cccc2c1=O 2.04%
CCOC(=O)c1ccc(NC(=O)c2cccc(C)c2[N+](=O)[O-])cc1 0.85%
CCCCN(CC)S(=O)(=O)c1ccc(C(=O)N(CCCN(C)C)c2nc3cc(C)cc(C)c3s2)cc1 -3.97%
CC(=O)Nc1cccc(C(=O)OCc2ccc([N+](=O)[O-])cc2)c1 1.17%
Cc1cccc(Nc2nnc(C)c(=O)n2N)c1 8.38%
O=c1[nH]c2ccc(S(=O)(=O)N3CCCCC3)cc2[nH]c1=O 38.3%
O=c1[nH]c2ccc(S(=O)(=O)N3CCN(c4ccccc4)CC3)cc2[nH]c1=O 40.2%
COCC(=O)NCc1ccc2c(c1)OCO2 -6.02%
COC(=O)NCc1ccc2c(c1)OCO2 2.83%
COc1ccc(OCCCC(=O)Nc2cccc(SC)c2)cc1 1.34%
Nc1c(C(=O)C2CC2)sc2nc(-c3ccccc3)cc(C(F)(F)F)c12 -0.94%
O=c1cc(O)c2sc3nc(-c4ccccc4)cc(C(F)(F)F)c3c2[nH]1 -7%
Cc1cc(C)cc(N(C(=O)c2sc(C)nc2C)C(C(=O)NC(C)(C)C)c2ccncc2)c1 (stereo not drawn) 0.85%
FCCCOc1ccc(/C=N/OCc2ccc(Cl)cc2Cl)cc1 11.5%
